PubChem BioAssay AID602350 (Broad Institute, 2012)
Potency and affinity values are given separately. Active and inactive are the calls of the source.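 Rule for the calls: active = absorbance falls by 30% or more versus neutral controls, with a potency fitted within twice the top valid dose; inconclusive = no clear call, values can overlap the other calls; inactive = change opposite to expected direction, plus the rest.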

molecular target: Protein disulfide-isomerase (Homo sapiens) (UniProt P07237); assay: inhibition of PDI-driven insulin aggregation – biochemical, turbidity, absorbance, cherry-picked samples, dose response (AID 602350); settings: recombinant PDI insulin aggregation, absorbance 650 nm, 90 min; series mostly up to 19.5 µM
Sequence (P07237 whole entry, looked up): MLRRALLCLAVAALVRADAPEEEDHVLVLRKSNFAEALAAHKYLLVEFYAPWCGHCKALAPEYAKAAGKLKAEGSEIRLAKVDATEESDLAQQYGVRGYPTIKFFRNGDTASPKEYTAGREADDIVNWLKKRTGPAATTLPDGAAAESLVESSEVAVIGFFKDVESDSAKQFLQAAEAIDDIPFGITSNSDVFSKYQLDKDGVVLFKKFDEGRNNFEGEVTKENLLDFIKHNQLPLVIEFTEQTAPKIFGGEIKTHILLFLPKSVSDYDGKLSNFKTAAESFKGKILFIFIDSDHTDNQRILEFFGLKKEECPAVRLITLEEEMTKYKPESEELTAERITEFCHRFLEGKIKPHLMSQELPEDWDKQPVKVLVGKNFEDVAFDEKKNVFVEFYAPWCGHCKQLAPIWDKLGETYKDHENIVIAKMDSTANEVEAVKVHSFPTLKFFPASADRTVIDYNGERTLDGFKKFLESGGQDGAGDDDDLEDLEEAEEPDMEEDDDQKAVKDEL

outcome, inactive:
CN1C(=O)NC(c2ccccc2)C2=C1CN(c1cccc(C(F)(F)F)c1)C2=O (centres undefined)
CCCCn1c(SCC(=O)NC2CCS(=O)(=O)C2)nc2ccccc2c1=O (centres undefined)
CCCCNC(=O)CCn1c(=O)c2ccccc2n(CC(=O)Nc2ccccc2OCC)c1=O
C[C@@H]1CN([C@H](C)CO)C(=O)Cc2cc(NC(=O)Nc3ccccc3)ccc2O[C@H]1CN(C)Cc1ccccc1
Cc1ccc(SCC(=O)c2sc(-c3ccccc3)nc2C)cc1
CNc1ncnc2c1ncn2[C@H]1CN(Cc2cccc3ccccc23)C[C@@H](CO)O1
COc1ccc(/C(C)=N/NC(=O)CNC(=O)c2cccs2)cc1
CCCCn1c(N)c(N(CC(C)C)C(=O)c2cc(-c3ccncc3)nc3ccccc23)c(=O)[nH]c1=O
CC1(C)CC[C@]2(C(=O)O)CC[C@]3(C)C(=CC[C@@H]4[C@@]5(C)CC[C@H](O[C@@H]6O[C@H](C(=O)O)[C@@H](O)[C@H](O[C@@H]7OC[C@H](O)[C@H](O)[C@H]7O)[C@H]6O)C(C)(C)[C@@H]5CC[C@]43C)[C@@H]2C1
CCOc1cc(N2CCOCC2)c(OCC)cc1NC(=O)Cc1ccccc1OC
Cc1c(-n2cc(C(=O)c3cc(Br)ccc3O)cc(C#N)c2=O)c(=O)n(-c2ccccc2)n1C
CC(O)(c1cccnc1)c1nc(-c2cc(F)cc(F)c2)cs1 (centres undefined)
c1ccc(Cn2nnc3c(Nc4ccc5c(c4)OCO5)nc(C4CC4)nc32)cc1
Oc1cccc(-c2nc3c4c(ncn3n2)-c2ccccc2CC42CCCC2)c1
CC(=O)N1CCC(C(=O)NCCOc2cccc(C)c2)CC1
CCOC(=O)c1c(CN2CCOCC2)n(-c2ccccc2)c2cc(Br)c(OC)cc12
Cc1nc(C(=O)Nc2cccc(Cl)c2Cl)nn1-c1cc(OC(C)C)c(Cl)cc1Cl
CCc1ccc(NC(=O)Nc2ccncc2)cc1
CC(OC(=O)c1cccc(S(=O)(=O)N(C)C)c1)C(=O)NCC(=O)Nc1ccc(F)c(F)c1F (centres undefined)
O=C(CNC(=O)c1n[nH]c2ccccc12)Nc1cc(Cl)ccc1Cl
CCCCC(=O)OC1CCC2C3CCc4cc(O)ccc4C3CCC12C (centres undefined)
C=CC[C@H](CC(=O)N(CCO)Cc1ccccc1)C(=O)N[C@H](COC(=O)[C@@H](CC=C)Cc1ccc(F)cc1)Cc1c[nH]c2ccccc12
O=C(NCc1ccccn1)Nc1cccc(Cl)c1
C=CCNc1ncnc2c1ncn2[C@H]1CN(Cc2cccc3ccccc23)C[C@@H](CO)O1
CC1(c2ccc3ccccc3c2)NC(=O)N(CC(=O)Nc2cccc(S(=O)(=O)N3CCOCC3)c2)C1=O (centres undefined)
CN(C)c1ccc(NC(=O)CN2C(=O)CC(c3ccccc3)=Nc3ccccc32)cc1
Cc1c(O)ccc2c(CN3CCN(Cc4ccccc4)CC3)cc(=O)oc12
O=C(O)CCc1ccc(-c2cccs2)n1NC(=O)c1ccco1
Cc1cc(NC(=O)CSc2[nH]c(=O)cc(C(F)(F)F)c2C#N)no1
CCN(CC)C(=O)CSc1nnc([C@H](Cc2c[nH]c3ccccc23)NC(=O)OC(C)(C)C)o1
NC(Cc1ccc(C(F)(F)F)cc1)c1csc(Nc2ccc(C(=O)NCCCO)cn2)n1 (centres undefined)
COCc1[nH][nH]c(=O)c1C=Nc1ccc(F)cc1F
O=C(Cc1ccccc1)Nc1cccc(C(=O)N/N=C/c2ccco2)c1
Cc1ccc(N2CC(C(=O)Nc3nc4ccc(S(C)(=O)=O)cc4s3)CC2=O)cc1 (centres undefined)
COc1cc(C(C)=O)ccc1OCC(=O)NCCCn1nc(C)cc1C
O=C(N/N=C/c1ccc(O)cc1)NC12CC3CC(CC(C3)C1)C2
CCCn1nnnc1NC(=O)c1cccs1
Cc1[nH][nH]c(=O)c1C(c1c(C)[nH][nH]c1=O)c1cn(Cc2ccccc2Cl)c2ccccc12
CCOc1ccccc1CN1CCNC(=O)C1CC(=O)NCc1nccn1CC (centres undefined)
